Assay outcomes deposited in PubChem BioAssay by National Center for Advancing Translational Sciences (NCATS).
HCMV antiviral: qHTS Assay for inhibitors of the human cytomegalovirus (HCMV); 4.5% of 410,000 active; AID 1259415, 2018; HFF cells, HCMV-luciferase reporter, 72 h; stronger effect = lower value; activity change, negative = inhibition, % at 57.5 µM; in the data active = activity change below about -60%; inconclusive = no clear call, values can overlap the other calls; inactive = above about -39%; note: % is set by controls: 0 for no effect and ±100 for the full control effect
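Inhibition of viral replication was scored as loss of reporter luminescence in HFFs infected with HCMV-luciferase (MOI 1 PFU/cell) for 72 h; compounds tested at 2 doses, normalized to buffer and Salinomycin controls.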
Pf growth 96h: Primary qHTS for delayed death inhibitors of the malarial parasite plastid, 96 hour incubation | Potency, µM (highest dose often 28.7 µM), for the others: at the top dose activity change, negative = inhibition, most hits filed as inhibitors | 6.9% of 320,000 active | P. falciparum luciferase reporter growth, 96 h | AID 504834, 2011; note: potency is the fitted concentration of half-maximal effect; % is set by controls: 0 for no effect and ±100 for the full control effect
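Luminescence readout: decreased luciferase signal marks inhibited growth of reporter-expressing P. falciparum in infected red cells (2% hematocrit, 0.05% parasitemia final), exposed to compound two generations (96 h, 37 C, 5% CO2).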
HCV inhibitor: qHTS Assay for Inhibitors of Hepatitis C Virus (HCV) | Huh7.5.1 HCVcc-Cre infection, luciferase reporter, 44 h | Potency, µM (titrated, usually from 41.8 µM), without a hit: at the highest dose activity change, negative = inhibition, actives largely listed as inhibitors | 3.4% of 340,000 active | AID 651820, 2012; note: potency is the fitted concentration of half-maximal effect; % is set by controls: 0 for no effect and ±100 for the full control effect
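After 44 h co-culture of compound, cells and HCVcc-Cre (~0.5 moi), substrate is added for 15 min at room temperature and luciferase measured over 15 sec. Cells were seeded at 1,000/well and pre-cultured 4 h.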
Sm TGR block: qHTS Assay for the Inhibitors of Schistosoma Mansoni Peroxiredoxins | Schistosoma mansoni thioredoxin glutathione reductase (TGR), Q962Y6 | AID 485364, 2010 | 3% of 360,000 active | purified TGR, DTNB reduction, TNB absorbance 405 nm | Potency, µM (titrated, usually from 114 µM), without a hit: at the highest dose activity change, negative = inhibition, hits mostly inhibitors; note: potency is the fitted concentration of half-maximal effect; % is set by controls: 0 for no effect and ±100 for the full control effect; nearly all actives have a fitted effect of over 60% in size
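First, TGR (20 nM dispensed) and NADPH were mixed with compound. Second, a 15 min room-temperature incubation followed. Third, further NADPH and then DTNB were added to start the reaction. Finally, TNB absorbance was monitored kinetically.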
SARS PLpro yeast: qHTS of Yeast-based Assay for SARS-CoV PLP. Potency, µM (series often up to 32.9 µM), inactives show at the top dose activity, positive = growth rescue, actives largely listed as activators. S. cerevisiae expressing SARS-CoV PLpro, growth rescue. 0.19% of 330,000 active; calls by dose curve; note: potency is the fitted concentration of half-maximal effect; 0% is about no effect; nearly all actives have a fitted effect of over 55% in size
Pf growth 48h: Primary qHTS for delayed death inhibitors of the malarial parasite plastid, 48 hour incubation. P. falciparum luciferase growth in erythrocytes, 48 h. Potency, µM (series often up to 28.7 µM), for the others: top-dose activity change, negative = inhibition, most hits filed as inhibitors. 5.9% of 310,000 active; note: potency is the fitted concentration of half-maximal effect; % is set by controls: 0 for no effect and ±100 for the full control effect
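Cell-based growth assay: transgenic P. falciparum expressing firefly luciferase, cultured in red cells within RPMI 1640 containing 0.5% w/v Albumax, 24 mM bicarbonate and gentamycin. A drop in luciferase activity indicates inhibition.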
The depositor's hits bear a star; i = inactive; u = inconclusive; x = no result shown; [ ] = remark or other dose. Hits are enriched below; roughly 15% of the tested compounds scored in any of these assays. Unless noted, calls come from the whole dose curve; as a rule, active = well fitted curve in the direction sought with a large enough effect; inconclusive = small, poorly fitted or top-dose-only effect, or another doubt; inactive = no such curve, though single readings can be large; an effect the other way counts as inactive or inconclusive.

SMILES | HCMV antiviral | Pf growth 96h | HCV inhibitor | Sm TGR block | SARS PLpro yeast | Pf growth 48h
CC1CCC(C(C)C)C(OCC(O)CNC(C)(C)C)C1 (stereo unspecified) | -75.8* | 5.22µM* | -7.7% | -1.0% | 0.3% | u
c1ccc(Cc2nnc3n2CCCCC3)cc1 | -1.7 | -6.3% | 12.2% | 4.5% | -1.8% | -10.0%
Cc1nc2sccn2c(=O)c1S(=O)(=O)N1CCN(c2ccccc2)CC1 | 14.6 | 14.1% | 22.1% | -14.2% | -1.4% | -8.5%
CCc1cccc(C)c1NC(=S)NCc1ccc2[nH]c(C)cc2c1 | 22.3 | 10.4µM* | u | -16.2% | u | 13.1µM*
CC(=O)Nc1ccc(S(=O)(=O)NCc2ccncc2)cc1 | -12.2 | 1.7% | u | 4.9%[57.1 µM] | 0.7% | 29.9%
CC(C)c1ccc(/C=N/N2CCN(c3ccccn3)CC2)cc1 | -63.1* | 16.6% | -5.2% | 15.8% | -0.5% | 44.2%
O=C1COc2ccc(S(=O)(=O)N3CCN(c4cccc(Cl)c4)CC3)cc2N1 | 13.1 | 13.1µM* | -4.3% | 1.3% | 10.3% | 13.4%
COc1ccc(S(=O)(=O)N2CCCCC2)cc1C(=O)N1CCCC1 | 35.1 | 2.33µM* | -15.4% | 3.2% | -5.8% | -6.9%
O=S(=O)(c1cccc(F)c1)N1CCN(Cc2cc3c(cc2Br)OCCO3)CC1 | -14.4 | u | -3.5% | -0.4% | 7.1% | 9.28µM*
O=C(COc1ccccc1Cl)NNC(=O)c1ccc2c(=O)n3c(nc2c1)CCC3 | -1.3 | -28.0% | 1.8% | -2.2% | -5.2% | -26.7%
C=CCOc1ccc(/C=N/NC(=O)c2cc3c(OC)cc(OC)cc3[nH]2)cc1 | 39.8 | 2.33µM* | u | 1.7% | 0.4% | 3.29µM*
CCN(CC)S(=O)(=O)c1ccc2c(c1)N(CC(=O)Nc1ccc(NC(C)=O)cc1)C(=O)CO2 | 27.1 | u | -8.1% | 0.0% | 0.4% | 9.8%
COc1ccccc1NC(=O)COC(=O)CC(C)(C)CC1=NS(=O)(=O)c2ccccc2N1 | u | u | u | -8.0% | -6.1% | u
Cc1ccc(C)c(S(=O)(=O)ON2C(=O)c3ccccc3C2=O)c1 | -38.2 | u | 5.5% | 0.891µM* | 6.8% | 11.4%
Cc1cc(/C=C2\SC(=O)N(CC(=O)Nc3ccccc3F)C2=O)c(C)n1C | -27.7 | 107.4% | 12.9% | 25.1µM* | 1.1% | -7.6%
COc1ccc(-c2nc(CSCC(=O)N3CCN(c4cccc(C)c4C)CC3)c(C)o2)cc1OC | -93.3* | x | x | -4.2% | x | x
O=C(COc1ccc(Br)cc1)N1CCN(Cc2c[nH]c3ccccc23)CC1 | 9.8 | u | -11.6% | -2.4% | 5.1% | x
COC1CC(=C(c2cccs2)c2cccs2)C[N+](C)(C)C1 (stereo unspecified) | x | -7.4% | x | x | x | 4.78µM*
CCOC(=O)Cc1nnc(NC(=O)C23CC4CC(CC(C4)C2)C3)s1 | 3.5 | u | 15.4% | 12.6% | 0.3% | 13.1µM*
CCOC(=O)c1ccc(S(=O)(=O)N2CCN(C(=O)C3CSC4(C)CCC(=O)N34)CC2)cc1 (stereo unspecified) | -14.3 | u | 6.8% | -0.8% | -4.1% | u
O=C(CCCc1c[nH]c2ccccc12)Nc1ncccc1O | -88.2* | u | -8.6% | 0.2% | 4.2% | 0.4%
CN(C(=O)CSc1nnc(Cc2cccs2)n1C1CC1)C1CCS(=O)(=O)C1 (stereo unspecified) | -13.0 | -1.3% | 12.2% | -9.6% | 6.3% | u
Cc1cc(C)n(CCN(C)C(=O)C2CCC(=O)N(CCc3cccc(F)c3)C2)n1 (stereo unspecified) | 8.8 | u | 2.5% | 0.0% | 23.7% | 21.7%
CN(C)CCN1C(=O)C(=O)/C(=C(/O)c2ccc(S(=O)(=O)N3CCOCC3)cc2)C1c1ccc(F)cc1 (stereo unspecified) | 6.2 | -17.6% | -13.9% | -24.5% | 1.2% | 10.7%
O=C(Nc1ccccc1)C1=C[C@H](c2ccc(Br)cc2)C[C@H](OCc2ccc(CO)cc2)O1 | -7.5 | u | -16.0% | 1.5% | -4.3% | -26.1%
SMILES | HCMV antiviral | Pf growth 96h | HCV inhibitor | Sm TGR block | SARS PLpro yeast | Pf growth 48h
CCC(CO)NS(=O)(=O)c1cc(-c2nn(C)c(=O)c3ccccc23)ccc1C (stereo unspecified) | 23.7 | 137.4% | u | -2.7% | -0.3% | -4.1%
CN1CCN(Cc2cc(=O)oc3ccc(Cl)cc23)CC1 | 36.2 | 13.1µM* | -27.3% | -2.5% | 5.5% | -2.9%
Cc1ccc(C(=O)NCC(C)NC(=O)c2ccc(C)c([N+](=O)[O-])c2)cc1[N+](=O)[O-] (stereo unspecified) | 26.5 | x | -12.9% | x | x | x
Cc1ccc(/C=C/C(=O)OCC(=O)NC(C)C)o1 | -23.0 | 0.0% | u | 50.1µM* | -2.1% | 9.6%
O=C(NCc1ccccc1OC(F)(F)F)C1CCC(=O)N(C2CC2)C1 (stereo unspecified) | 1.7 | 11.7µM* | -3.8% | 0.7% | 3.3% | 21.2%
CC(C)[C@H](NC(=O)CCCn1nnc2ccccc2c1=O)C(=O)O | 15.2 | 44.7% | 1.0% | 39.8µM* | 0.3% | 34.3%
C=CCn1c(O)c(C(C)=NCCC(c2ccccc2)c2ccccc2)c(=O)[nH]c1=O | 65.4 | 11.7µM* | 18.0% | -12.2% | 9.0% | -12.8%
Cc1cccc(C)c1Nc1c(-c2ccccn2)nc2c(C)cccn12 | -68.8* | x | x | -7.8% | x | x
CCc1ccc(NC(=O)c2ccc3c(=O)n4nc(Nc5ccccc5C)sc4nc3c2)cc1 | -17.5 | x | x | -0.6% | x | x
Cc1ccccc1N1C(=O)CC(N(O)c2ccccc2)C1=O (stereo unspecified) | 50.8 | 5.7% | -3.6% | 39.8µM* | -0.6% | 64.5%
CCCC(=O)Nc1nnc(SCC(=O)NC2CC2)s1 | 6.5 | 33.8% | 7.6% | 6.9% | 4.4% | -2.7%
CCc1nn(CC(=O)NCCN2CCN(C)CC2)c(=O)c2cc3occc3n12 | -103.7* | u | -12.1% | 0.0% | 0.0% | -6.0%
Cn1c(NCc2ccco2)nc2c1c(=O)n(Cc1ccc(Br)cc1)c(=O)n2C | -3.7 | x | u | -18.0% | 0.3% | 9.28µM*
CCOc1ccc(NC(=O)Cn2c(CCC(=O)O)ccc2-c2ccc(Cl)cc2)cc1 | -2.5 | x | x | 0.5% | x | x
CCCN(CC(=O)Nc1ccccc1C)C(=O)COc1c(C)cccc1C | -8.2 | -13.3% | 0.4% | -5.5% | 8.7% | u
c1ccc(-c2nc(NCc3cccnc3)c3ccccc3n2)cc1 | -13.0 | u | 10µM* | 18.5% | -20.6% | u
CCc1ccc2oc(=O)cc(CN3CCCCC3)c2c1 | -14.0 | 5.22µM* | -9.5% | 2.9% | 1.1% | 11.7µM*
CCC(C)[C@H]1CN=C(N)N1CCc1cccc2ccccc12 (stereo partly specified) | -35.9 | x | 4.6% | x | x | x
COC(=O)c1ccccc1NC(=S)N(Cc1ccc2c(c1)OCO2)Cc1cc2ccc(OC)cc2[nH]c1=O | -63.4* | 34.3% | u | -14.9% | 3.5% | 9.28µM*
O=C(CNC(=O)/C=C/c1ccco1)N=Nc1c(O)[nH]c2ccccc12 | -15.6 | 0.5% | 7.1% | 7.08µM* | 1.2% | 22.7%
CCN(CC)S(=O)(=O)c1ccc(C)c(NC(=O)CNc2cccc(S(=O)(=O)N3CCOCC3)c2)c1 | -4.2 | u | u | 2.3% | -3.4% | u
